# High-throughput results as filed in PubChem.
# HCMV inh: blocks human cytomegalovirus replication | HFF cells, HCMV-luciferase reporter, 72 h; hits give low values | activity change, negative = inhibition, % at 57.5 µM | actives 4.5% (n = 410,000) | AID 1259415; in the data active = activity change below about -60%; inconclusive = no clear call, values can overlap the other calls; inactive = above about -39%; also: % is scaled to controls: 0 for no effect and ±100 for the full control effect
#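 Two-dose cell screen: HFF monolayers treated with compounds and infected with luciferase-expressing HCMV at 1 PFU/cell, 72 h at 37C, then lysed for luciferase measurement.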
# Pf growth 48h: inhibits P. falciparum growth in the first generation, 48 h; actives 5.9% (n = 310,000); Potency, µM (doses to about 28.7 µM), inactives show top-dose activity change, negative = inhibition, usual class: inhibitors; P. falciparum luciferase growth in erythrocytes, 48 h; also: potency is read from the fitted curve at half-maximal effect; % is scaled to controls: 0 for no effect and ±100 for the full control effect
#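 Here the parasites carry a stable luciferase gene and grow inside erythrocytes in Albumax-based RPMI medium with compound for one erythrocytic cycle. Activity is scored as loss of luminescent signal.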
# Shiga inhibitor: blocks Shiga toxin action in Vero cells. Vero cells, Shiga toxin protein synthesis inhibition reporter. inhibition, % at 38.7 µM. actives 9.2% (n = 290,000); in the data active = inhibition mostly above about 28%, no sharp cut-off; inactive = mostly below about 43%; also: 0% is about no effect
# Pf growth 96h: P. falciparum growth inhibition at 96 hour, primary screen for plastid delayed-death inhibitors. P. falciparum luciferase reporter growth, 96 h. Potency, µM (titrated, usually from 28.7 µM), inactives show at the highest dose activity change, negative = inhibition, actives largely listed as inhibitors. actives 6.9% (n = 320,000). AID 504834; also: potency is read from the fitted curve at half-maximal effect; % is scaled to controls: 0 for no effect and ±100 for the full control effect
#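 Cell-based qHTS: luciferase-tagged P. falciparum in erythrocytes (2% hematocrit, 0.05% parasitemia final) incubated with compounds for 96 hours, 37 C, 5% CO2; luciferase detection reagent then added and luminescence measured.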
# Cycloheximide cs: counter-screen hit for Shiga toxin inhibitors, cycloheximide; cell reporter, cycloheximide protein synthesis inhibition counterscreen; max response, %; actives 12% (n = 300,000); in the data active = max response mostly above about 13%, no sharp cut-off; inactive = mostly below about 14%; also: read at 38.3 µM for the half of the compounds with a filed dose; 0% is about no effect
# * hit, by the source's call; i = inactive; ? = inconclusive; . = no result shown; + = active, no number; [ ] = another dose, or the depositor's remark. An excerpt weighted towards active compounds, which were near 20% of everything screened. Unless noted, calls follow the shape of the dose curve; as a rule, active = well fitted inhibition curve with a large enough effect; inconclusive = small, poorly fitted or top-dose-only effect, or another doubt; inactive = no such curve, though single readings can be large or run the other way.
SMILES,HCMV inh,Pf growth 48h,Shiga inhibitor,Pf growth 96h,Cycloheximide cs
O=C(c1ccco1)N1CCN(c2nc3ccsc3c(=O)s2)CC1,-4.9,2.2%,49.4*,-20.3%,31.5*
COc1ccc(NC(=O)N2CCCC(c3nc(-c4ccc(OC)cc4)no3)C2)cc1 (stereo not drawn),?,43.9%,54.9,18.8%,40.2*
CC(C)N1CCN(Cc2ccc(OC3CCCC3)cc2)CC1CCO (stereo not drawn),-23.5,-13.0%,-7.8,11.7µM*,-4.5
O=C(Nc1nnc(-c2cccs2)o1)c1cccc(Oc2ccccc2)c1,-30.2,.,25.7,?,1.1
CC(C)CNC(=O)c1cc2nc3c(c(C(F)(F)F)n2n1)CCc1ccccc1-3,-66.9*,.,-18.6,27.5%,-3.2
CCCCN(C(=O)c1ccc(NC2CC2)c([N+](=O)[O-])c1)c1c(N)n(CCCC)c(=O)[nH]c1=O,-10.4,?,.,?,.
Cc1cccc(N2CCN(C(=O)c3ccc(CS(=O)c4cccc(Cl)c4)o3)CC2)c1C (stereo not drawn),-86.9*,.,.,.,.
O=C(CN1C(=O)c2cccc3cccc(c23)C1=O)N1CCN(Cc2ccc3c(c2)OCO3)CC1,-16.1,-15.2%,-13.9,-6.9%,0.9
CCOC(=O)Cc1csc(NC(=O)c2ccc(C)o2)n1,-13.4,46.2%,51.8*,-22.5%,22.0*
Cc1ccc(C(=O)OCC(=O)Nc2c(C)n(C)n(-c3ccccc3)c2=O)cc1[N+](=O)[O-],4.6,16.9%,-10.3,23.3%,-2.0
CCOc1cc(C(=S)N2CCN(C)CC2)ccc1OCC(=O)N1CCCC1,8.9,.,.,.,.
CCOC(=O)CN1N=C(c2ccc(Cl)s2)CSC1=O,-31.8,6.6%,-2.7,0.0%,9.4
COc1ccccc1-c1nnc(SCC(=O)N2CCCC2)o1,59.5,18.2%,39.6*,268.0%,8.8
Cc1cccc(-c2nsc(SCC(=O)NCc3ccco3)n2)c1,-5.8,38.9%,8.8,-24.6%,22.7*
COc1ccc(NC(=O)C2CCCN(c3nc(C)cc(C)n3)C2)cc1 (stereo not drawn),-5.8,-4.0%,-5.2,2.8%,5.8
O=C(Cn1cnc([N+](=O)[O-])n1)N/N=C/c1cc(Cl)ccc1O,32.3,?,-7.5,?,-3.1
Cc1cc(C)cc(NC(=O)CCCN2C(=O)COc3ccc(C)cc32)c1,42.8,.,.,.,.
CC(C)Cc1nnc(NC(=O)CCC(=O)N2CC(C)CC(C)C2)s1 (stereo not drawn),4.8,2.7%,3.0,?,-2.7
COc1ccc([C@]23Cc4cc(OC)c(OC)cc4C(O2)c2c(c4ccccc4oc2=O)O3)cc1,.,31.2%[5.75 µM],i,?,-2.8
Cc1ccc(/C=N/NC(=O)c2ccccn2)o1,50.6,101.1%,47.2*,?,41.6*
CCOC(=O)[C@]12CCCC=C1N(Cc1ccc(Cl)cc1Cl)C(=O)[C@H](CC(=O)N1CCOCC1)C2,-3.3,.,.,.,.
CCc1ccc(NC(=O)C2C3/C=C\CCCCC32)cc1 (stereo not drawn),-20.1,166.0%,+,157.7%,37.1*
COc1ccc(-c2csc(/N=C/N(C)C)n2)cc1OC,26.4,79.6%,42.3,70.4%,17.8*
Cn1c2c(c3ccccc31)CCN1CCC[C@]21c1ccccc1,67.8,1.4%[0.00184 µM],-6.4,8.28µM*,-1.6
N/C(Cc1nc(-c2ccc(F)cc2)cs1)=N\O,23.1,122.8%,43.4*,61.1%,22.0*
SMILES,HCMV inh,Pf growth 48h,Shiga inhibitor,Pf growth 96h,Cycloheximide cs
OC(c1ccccc1)(c1nc(-c2csc3ccccc23)cs1)C(F)(F)F (stereo not drawn),-33.0,.,.,.,.
CC1(C)Cc2c(cnn2-c2ccccc2)C(NC(=O)CCN2CCCC2=O)C1 (stereo not drawn),?,10.3%,-3.8,14.7µM*,9.7
CS(=O)(=O)N(CC(=O)Nc1ccccc1C(=O)N1CCOCC1)c1ccc(F)c(Cl)c1,-8.5,8.4%,20.0,30.0%,-2.5
O=C1C2=C(C(=O)c3ccccc31)C1O[C@](c3ccsc3)(Cc3ccccc31)O2,.,1.2µM*,i,39.4%[5.75 µM],2.1
CC(C)Oc1ccc(S(=O)(=O)N2CCOCC2)cc1NC(=O)C(C)Oc1ccc(F)cc1 (stereo not drawn),?,13.1µM*,.,?,.
COc1ccc(CCNC(=O)c2[nH]c(C)c(C(C)=O)c2C)cc1,8.5,-16.9%,-18.6,.,-4.0
CCOC(=O)c1cc2cc(OC)ccc2[nH]1,18.9,189.4%,110.3*,108.8%,49.1*
N/C(=N\OCc1ccc([N+](=O)[O-])cc1)c1ccncc1,17.7,177.1%,57.7*,164.2%,27.3*
CN(Cc1ccc(Cl)cc1)C(=O)CNC(=O)C12CC3CC(CC(C3)C1)C2,38.9,9.28µM*,.,10.4µM*,.
CCOc1ccc(NC(=O)N2C[C@H]3C[C@@H](C2)c2cccc(=O)n2C3)cc1,16.5,4.7%,7.4,-13.1%,-1.1
CC1CCC(NC(=O)C(=O)Nc2ccc3c(c2)OCO3)CC1 (stereo not drawn),35.1,216.9%,116.4*,?,57.1*
Cc1occc1-c1nnc(-c2cc([N+](=O)[O-])cc([N+](=O)[O-])c2)o1,-17.4,10.4µM*,18.1,29.1%,11.1
FC(F)OC(Cl)C(F)(F)F (stereo not drawn),.,3.3%,.,-4.6%,.
O=C(Cc1cccs1)Nc1nc2c(ccc3ccccc32)s1,63.1,41.3%,86.4*,.,34.2*
COc1cccc(C(=O)Nc2ccc(NC(=O)C3CCCCC3)nc2)c1,0.7,?,22.1,-2.1%,0.8
COc1ccc(NC(=O)C2CCN(S(=O)(=O)c3c(C)noc3/C=C/c3cccs3)CC2)cc1Cl,5.9,.,14.4,.,10.7
COc1ccc(/C=C/C(=O)NCc2cn(C)nc2C)cc1COc1ccc(Br)cc1,-18.0,3.7µM*,-3.5,?,0.6
CC(C)(C)NC(=O)C(=O)NNC(=O)c1ccc(C(C)(C)C)cc1,-37.0,?,-2.8,62.5%,1.1
Cn1cc(C=C2C(=O)NC(=O)NC2=O)c2ccccc21,31.5,12.2%,-4.3,0.5%,-3.1
COc1ccc(-c2cc3cc(OC)c(OC)cc3cn2)cc1,44.9,.,.,.,.
CCOC(=O)C1(Cc2cccc(OC)c2)CCN(Cc2ccon2)CC1,14.8,0.2%,-5.3,24.2%,-3.2
O=C(c1ccccc1)c1ccc(OCCCCN2CCCCC2)cc1,-8.4,-1.5%,14.4,.,-1.6
COc1ccc(CCNC(=O)c2ccccc2NC(=O)CN2CCN(c3ccccc3O)CC2)cc1,3.7,10.4µM*,.,7.38µM*,.
O=C(CCc1nnc(Cc2ccc(-c3ccccc3)cc2)o1)N1CCCC1,-39.4,?,-17.1,9.28µM*,-2.6
O=C(NNC(=S)Nc1ccc(Cl)c(Cl)c1)c1ccccn1,-82.3*,2.33µM*,87.3*,?,36.5*
Cc1ccc2cc3cc(C(=O)NCc4ccco4)oc3nc2c1,25.5,2.94µM*,32.4*,?,23.1*
Cc1cccc(-n2ncc3c(NCCOCCO)ncnc32)c1,104.9,.,.,.,.
Cc1cc(C)cc(OCC(=O)O/N=C(\N)c2ccccc2Cl)c1,-11.1,3.3%,32.4,14.6%,15.7
Cc1cc(C)n2nc(SCC(=O)Nc3ccccc3F)nc2n1,?,-11.5%,.,-19.7%,.
CCc1nc2ccccc2n1Cc1ccc(OC)c(OC)c1,54.1,?,2.1,-3.3%,-6.6
